Measurements taken from ChEMBL document CHEMBL4513148, “CO-ADD screening of Stellenbosch University (South Africa) compounds”.
Hit rate of the full screen: of about 23,000 compounds, about 30 (0.1%) showed an effect of 50% or more. This excerpt belongs to a sample that is enriched for strong results. Results with a measured potency or affinity are listed apart.

Tested on: Pseudomonas aeruginosa
Details: Concentration 32 ug.mL-1; ASSAY_TEST Inhibition of Bacterial Growth; detection method Absorption (OD600); MEDIA CAMHB; plate type 384well; NBS; CORNING #3640; time 18 hr

Point of comparison: `CC(C)(C)C(O)C(=O)NCCC(=O)NCCc1ccccc1` (stereo unspecified), Inhibition 40.95%. Against it:
- CC(C)(CO)[C@@H](O)C(=O)NCCC(=S)NCCc1ccccc1 — lower, 38.53%
- CC(C)(COP(=O)(O)O)[C@@H](O)C(=O)NCCC(=O)NCCc1ccccc1 — lower, 35.19%
- CC(CC(=O)NCCc1ccccc1)NC(=O)[C@H](O)C(C)(C)CO (stereo partly specified) — higher, 72.5%
- CC(C)(CN)C(O)C(=O)NCCC(=O)NCCc1ccccc1 (stereo unspecified) — higher, 51.6%
- CC(C)(CO)[C@@H](O)C(=O)N/C=C/C(=O)NCCc1ccccc1 — lower, 39.92%
